The entries come from a sample that favours hits as a whole.
ROS inducer: ROS inducers in U2OS cancer cells, primary screen, cell-based, H2DCF-DA fluorescence; 2% of 46,000 active; ROS induction (% of piperlongumine), % at 10 µM; AID 624156, 2012; U2OS ROS induction; in the data active means ROS induction above about 79%, passing the limit was not always enough; inconclusive means no clear call, values can overlap the other calls;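 further: 0% = DMSO vehicle median and 100% = reference compound median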
MITF inhib: inhibitors of MITF, primary screen, MITF inhibitor project, cell-based, luminescence | AID 2240, 2010 | TRPM1 promoter luciferase, 24 h | 0.28% of 37,000 active | inhibition, % (no concentration beside the values); in the data active means inhibition above about 85%; inconclusive means no clear call, values can overlap the other calls; inactive means below about 68%;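 further: human melanocyte line stably carrying TRPM1 promoter luciferase reporter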
YB-1 expression: inhibitors of YB-1 gene expression, primary screen, cell-based, fluorescence | U2OS, qRT-PCR YB-1 vs CDIP delta delta Cp, 16 h; stronger effect = higher value; zero = DMSO, each unit about twofold | delta delta Cp (YB-1 minus CDIP) (test concentration not listed) | 0.37% of 30,000 active | AID 434959, 2010;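 active means delta delta Cp rounded down to an integer at or above 3, about 3 SD of DMSO wells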;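 further: higher means less YB-1 transcript or more CDIP transcript relative to DMSO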
PD-1 reversal: activators reversing PD-1 mediated T-cell inhibition, primary screen, luminescence, primary human CD4 T cells, PD-L1 beads; activation, % (no concentration beside the values); AID 2316, 2010; CellTiter-Glo 96 h; 29,000 tested, under 10 active; call rule not given here;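 further: 0% = median vehicle wells and 100% = positive control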
NOMO-1 viab: NOMO-1 AML cell viability reduction, primary screen, STK33 inhibitor project, CellTiter-Glo luminescence; NOMO-1 AML viability, 72 h; 7.5% of 37,000 active; inhibition, % (test concentration not listed); in the data active means inhibition above about 80%; inconclusive means no clear call, values can overlap the other calls
An asterisk follows results filed as active.

`O=C(CC1(O)C(=O)N(Cc2ccccc2)c2ccc(Br)cc21)c1ccccc1[N+](=O)[O-]` (configuration not stated) gave ROS inducer 5, MITF inhib 34, PD-1 reversal -1 and NOMO-1 viab 100*.
C[C@@H]1CN([C@H](C)CO)C(=O)c2cccc(NC(=O)c3ccncc3)c2O[C@H]1CN(C)Cc1ccc(Oc2ccccc2)cc1 was read as ROS inducer 48, MITF inhib 28, YB-1 expression -0.21, PD-1 reversal -4 and NOMO-1 viab 91*.
`O=C(Oc1ccc2ccccc2c1C1SCCS1)c1cccs1` gave ROS inducer -3.
For Nc1nc(SCc2nc(-c3ccccc3)no2)[nH]c(=O)c1-c1ccccc1 the results were ROS inducer 106*, MITF inhib -7, PD-1 reversal 0 and NOMO-1 viab -6.
`COCCOC(=O)N1C(=O)[C@@]2(c3cc(C#CCC(C(=O)OC)C(=O)OC)ccc31)[C@H](C(=O)N1CCN(c3ncccn3)CC1)[C@H]1C(=O)O[C@H](c3ccccc3)[C@H](c3ccccc3)N1[C@@H]2c1ccc(O)cc1` gave ROS inducer 50 and YB-1 expression -0.052.
`C[C@@H]1CN([C@@H](C)CO)C(=O)c2cc(NC(=O)Nc3ccc(C(F)(F)F)cc3)ccc2O[C@@H]1CN(C)Cc1ccc(Oc2ccccc2)cc1` gave ROS inducer 17, MITF inhib 27, YB-1 expression 0.7, PD-1 reversal -14 and NOMO-1 viab 117*.
O=C(CCCCC(=O)N/N=C/c1ccc(CO)o1)NO was read as ROS inducer -7 and YB-1 expression 0.25.
For COc1ccc(C(C)C)cc1S(=O)(=O)n1cnc2ccccc21 the results were ROS inducer 29, MITF inhib 21, PD-1 reversal -3 and NOMO-1 viab 123*.
C[C@H]1CN([C@@H](C)CO)C(=O)c2cc(NC(=O)Cc3cn(C)c4ccccc34)ccc2O[C@H]1CN(C)Cc1ccncc1 was read as ROS inducer 5, MITF inhib 19, YB-1 expression -0.28, PD-1 reversal -1 and NOMO-1 viab 73.
For Cc1cc(C)nc(Nc2n[nH]c(COc3cccc4cccnc34)n2)n1 the results were MITF inhib -32, PD-1 reversal 1 and NOMO-1 viab 14.
Screening CC1CCCC(C)N1C(=S)NCCCN1CCOCC1 (configuration not stated) returned ROS inducer 32, MITF inhib 6, YB-1 expression -0.21, PD-1 reversal 0 and NOMO-1 viab 110*.
Screening Cc1ccccc1S(=O)(=O)N(C)C[C@H]1OCc2cn(nn2)CCCC(=O)N([C@@H](C)CO)C[C@H]1C returned ROS inducer -27 and YB-1 expression -0.32.
For COc1ccccc1C(=O)NC1(C(F)(F)F)C(=O)N(Cc2ccco2)C2=C1C(=O)CC(C)(C)C2 (configuration not stated) the results were MITF inhib -3 and NOMO-1 viab 40.
`COc1c(-c2ccccc2)oc2c(CC=C(C)C)c3c(c(OC)c2c1=O)C=CC(C)(C)O3` gave ROS inducer 16, MITF inhib 3, YB-1 expression -1 and NOMO-1 viab 28.
COc1ccc(CN(C)C[C@@H]2OCCCC[C@@H](C)Oc3ccc(NS(=O)(=O)c4ccc(OC)cc4)cc3C(=O)N([C@H](C)CO)C[C@@H]2C)cc1 was read as ROS inducer 172*, MITF inhib -7, YB-1 expression 0.33, PD-1 reversal 1 and NOMO-1 viab 15.
`O=C(CCCCCCC(=O)Nc1ccccc1O)NN=C1CCCC1` gave ROS inducer 7 and YB-1 expression -0.049.
CNC1CCc2cc(OC)c(OC)c(OC)c2-c2ccc(OC)c(=O)cc21 (configuration not stated) was read as ROS inducer 2, MITF inhib 32, YB-1 expression -0.78, PD-1 reversal -21 and NOMO-1 viab 97*.
C[C@@H]1CN([C@H](C)CO)C(=O)c2cc(NC(=O)Nc3cccc4ccccc34)ccc2O[C@@H]1CN(C)C(=O)Nc1ccc(C(F)(F)F)cc1 was read as ROS inducer -7, MITF inhib 0, YB-1 expression 0.33 and NOMO-1 viab 22.
C[C@@H]1CN([C@H](C)CO)C(=O)c2cc(NC(=O)Nc3cccc4ccccc34)ccc2O[C@@H]1CN(C)C(=O)Nc1ccccc1 was read as ROS inducer 84*, MITF inhib -13, YB-1 expression -0.2, PD-1 reversal -1 and NOMO-1 viab 27.
Screening CCOC(=O)Nc1ccc2c(c1)N(C(=O)CN1CCOCC1)c1ccccc1CC2 returned MITF inhib -5 and NOMO-1 viab -20.
Screening C[C@@H]1CN([C@@H](C)CO)C(=O)c2cccc(NS(C)(=O)=O)c2O[C@H]1CN(C)S(=O)(=O)c1ccc(F)cc1 returned ROS inducer -2, MITF inhib -3, YB-1 expression 0.052, PD-1 reversal 3 and NOMO-1 viab 5.
Screening CC(=O)O[C@@H]1[C@@H](O)[C@H](C)O[C@@H](O[C@H]2[C@@H]3C=CO[C@@H](O[C@@H]4O[C@H](CO)[C@@H](O)[C@H](O)[C@H]4O)[C@@H]3[C@@]3(CO)O[C@@H]23)[C@@H]1OC(=O)/C=C/c1ccc(O)cc1 returned ROS inducer 73, MITF inhib 12, YB-1 expression 0.053, PD-1 reversal -1 and NOMO-1 viab 12.
`C[C@@H]1CCCCO[C@H](CN(C)C(=O)Nc2ccccc2)[C@@H](C)CN([C@H](C)CO)C(=O)c2cc(NC(=O)c3ccccc3)ccc2O1` gave ROS inducer 14, MITF inhib -8, YB-1 expression 4.4*, PD-1 reversal -1 and NOMO-1 viab -8.
`C[C@H]1CN([C@@H](C)CO)C(=O)c2cc(NC(=O)Cc3ccccc3)ccc2O[C@@H]1CN(C)Cc1ccc(-c2ccccc2)cc1` gave ROS inducer 177*, MITF inhib -6, YB-1 expression 0.73, PD-1 reversal -3 and NOMO-1 viab 21.
